In the supplement of paper PMC11732987, “Enantioselective OTUD7B fragment discovery through chemoproteomics screening and high-throughput optimisation” (Communications Chemistry, 2025):

Experiments:
Test in all cases: log2 ratio of Biotin-Ahx-Ub-VS probe labelling (fragment/DMSO); higher = less target engagement (more negative = stronger competition), active = hit call of the paper (q ≤ 0.05, log2 ratio ≤ -1)
Details in all cases: compound concentration: 200 uM; treatment time: 3 h
USP34 = USP34 (UniProt Q70CQ2)
Method in brief: (§1)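 Each value is an average log2 ratio of fragment to vehicle, tested by unpaired t-test. The underlying Spectronaut label-free quantities were global-median-normalised, and only proteins with ≥2 unique peptides were included. Triplicate HEK293T lysate samples (495 µg) were exposed to fragment at 200 µM or vehicle for 3 h, then to Biotin-Ahx-Ub-VS at 0.5 µM final for 1 h, before NeutrAvidin enrichment of labelled DUBs, LysC and trypsin digestion, and diaPASEF LC-MS/MS.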

USP36 = target: T1, USP36 (UniProt Q9P275)
T1 sequence (whole entry): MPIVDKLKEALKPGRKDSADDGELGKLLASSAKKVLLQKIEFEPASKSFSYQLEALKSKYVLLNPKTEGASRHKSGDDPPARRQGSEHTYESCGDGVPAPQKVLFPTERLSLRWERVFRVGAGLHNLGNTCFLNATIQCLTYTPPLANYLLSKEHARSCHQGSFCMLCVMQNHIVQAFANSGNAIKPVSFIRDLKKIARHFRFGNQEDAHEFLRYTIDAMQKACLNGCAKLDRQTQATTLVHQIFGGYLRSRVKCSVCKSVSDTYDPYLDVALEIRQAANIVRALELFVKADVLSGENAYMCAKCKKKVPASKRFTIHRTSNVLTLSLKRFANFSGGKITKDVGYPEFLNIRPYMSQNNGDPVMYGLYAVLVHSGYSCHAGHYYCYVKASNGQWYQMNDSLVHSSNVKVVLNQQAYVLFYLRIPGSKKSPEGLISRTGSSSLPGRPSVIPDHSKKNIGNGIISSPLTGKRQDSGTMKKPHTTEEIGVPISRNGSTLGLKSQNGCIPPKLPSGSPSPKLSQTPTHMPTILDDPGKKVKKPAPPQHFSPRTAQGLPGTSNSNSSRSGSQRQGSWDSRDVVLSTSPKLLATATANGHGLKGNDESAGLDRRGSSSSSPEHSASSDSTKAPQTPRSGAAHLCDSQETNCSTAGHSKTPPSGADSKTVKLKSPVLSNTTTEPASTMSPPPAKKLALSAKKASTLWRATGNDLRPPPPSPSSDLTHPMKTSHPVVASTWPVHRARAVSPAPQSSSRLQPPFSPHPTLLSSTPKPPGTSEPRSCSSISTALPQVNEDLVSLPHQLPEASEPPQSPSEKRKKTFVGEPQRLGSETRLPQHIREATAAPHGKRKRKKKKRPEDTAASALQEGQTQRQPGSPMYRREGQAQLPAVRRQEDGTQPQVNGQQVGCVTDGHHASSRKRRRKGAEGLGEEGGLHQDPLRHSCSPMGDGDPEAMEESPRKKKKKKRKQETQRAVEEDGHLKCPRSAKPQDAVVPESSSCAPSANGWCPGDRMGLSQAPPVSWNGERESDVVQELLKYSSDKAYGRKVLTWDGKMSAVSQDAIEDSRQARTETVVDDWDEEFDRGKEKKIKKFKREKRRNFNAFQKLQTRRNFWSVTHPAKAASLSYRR
Method in brief: as §1

USP38 = target: T2, USP38 (UniProt Q8NB14)
T2 sequence (whole entry): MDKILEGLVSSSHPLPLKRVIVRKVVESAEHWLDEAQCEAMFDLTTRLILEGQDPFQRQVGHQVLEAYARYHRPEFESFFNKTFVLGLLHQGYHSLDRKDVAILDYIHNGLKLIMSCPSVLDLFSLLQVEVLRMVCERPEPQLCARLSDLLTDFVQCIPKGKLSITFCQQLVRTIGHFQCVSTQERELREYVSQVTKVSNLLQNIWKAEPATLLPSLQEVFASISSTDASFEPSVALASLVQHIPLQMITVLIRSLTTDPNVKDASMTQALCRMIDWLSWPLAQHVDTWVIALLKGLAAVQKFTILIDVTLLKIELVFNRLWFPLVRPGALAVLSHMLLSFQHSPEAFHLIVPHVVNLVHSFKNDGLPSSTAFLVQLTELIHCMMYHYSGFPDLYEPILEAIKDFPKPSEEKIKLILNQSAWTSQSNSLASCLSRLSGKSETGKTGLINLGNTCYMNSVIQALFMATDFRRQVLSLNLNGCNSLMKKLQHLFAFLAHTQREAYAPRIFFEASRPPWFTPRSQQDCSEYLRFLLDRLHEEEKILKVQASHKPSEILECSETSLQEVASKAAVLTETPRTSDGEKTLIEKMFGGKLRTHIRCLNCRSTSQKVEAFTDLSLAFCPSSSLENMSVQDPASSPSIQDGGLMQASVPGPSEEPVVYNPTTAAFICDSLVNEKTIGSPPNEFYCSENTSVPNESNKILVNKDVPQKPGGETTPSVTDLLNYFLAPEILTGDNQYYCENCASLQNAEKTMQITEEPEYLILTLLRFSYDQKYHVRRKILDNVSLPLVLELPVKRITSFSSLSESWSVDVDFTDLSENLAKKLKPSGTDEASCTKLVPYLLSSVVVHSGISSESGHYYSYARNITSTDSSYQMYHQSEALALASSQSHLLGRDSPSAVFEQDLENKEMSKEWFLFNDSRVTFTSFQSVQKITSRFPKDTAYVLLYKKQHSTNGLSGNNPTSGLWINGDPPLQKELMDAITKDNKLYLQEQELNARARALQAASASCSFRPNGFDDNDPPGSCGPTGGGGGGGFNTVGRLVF
Method in brief: as §1

USP39 = target: T3, USP39 (UniProt Q53GS9)
T3 sequence (whole entry): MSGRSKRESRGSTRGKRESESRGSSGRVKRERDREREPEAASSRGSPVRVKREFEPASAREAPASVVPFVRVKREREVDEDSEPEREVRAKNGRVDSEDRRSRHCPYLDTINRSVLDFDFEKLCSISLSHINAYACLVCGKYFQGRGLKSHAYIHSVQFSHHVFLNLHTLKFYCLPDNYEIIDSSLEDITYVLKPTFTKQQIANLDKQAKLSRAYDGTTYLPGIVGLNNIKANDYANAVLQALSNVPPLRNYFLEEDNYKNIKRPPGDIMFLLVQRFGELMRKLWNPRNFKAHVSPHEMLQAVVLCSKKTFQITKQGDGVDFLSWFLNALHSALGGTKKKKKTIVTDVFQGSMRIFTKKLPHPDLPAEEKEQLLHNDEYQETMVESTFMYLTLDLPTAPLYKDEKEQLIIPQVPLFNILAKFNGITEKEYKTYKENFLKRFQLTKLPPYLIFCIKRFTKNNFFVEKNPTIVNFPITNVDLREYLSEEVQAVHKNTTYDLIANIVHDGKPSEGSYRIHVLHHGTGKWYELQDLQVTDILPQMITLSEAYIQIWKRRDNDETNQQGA
Method in brief: as §1

USP4 = target: T4, USP4 (UniProt Q13107)
T4 sequence (whole entry): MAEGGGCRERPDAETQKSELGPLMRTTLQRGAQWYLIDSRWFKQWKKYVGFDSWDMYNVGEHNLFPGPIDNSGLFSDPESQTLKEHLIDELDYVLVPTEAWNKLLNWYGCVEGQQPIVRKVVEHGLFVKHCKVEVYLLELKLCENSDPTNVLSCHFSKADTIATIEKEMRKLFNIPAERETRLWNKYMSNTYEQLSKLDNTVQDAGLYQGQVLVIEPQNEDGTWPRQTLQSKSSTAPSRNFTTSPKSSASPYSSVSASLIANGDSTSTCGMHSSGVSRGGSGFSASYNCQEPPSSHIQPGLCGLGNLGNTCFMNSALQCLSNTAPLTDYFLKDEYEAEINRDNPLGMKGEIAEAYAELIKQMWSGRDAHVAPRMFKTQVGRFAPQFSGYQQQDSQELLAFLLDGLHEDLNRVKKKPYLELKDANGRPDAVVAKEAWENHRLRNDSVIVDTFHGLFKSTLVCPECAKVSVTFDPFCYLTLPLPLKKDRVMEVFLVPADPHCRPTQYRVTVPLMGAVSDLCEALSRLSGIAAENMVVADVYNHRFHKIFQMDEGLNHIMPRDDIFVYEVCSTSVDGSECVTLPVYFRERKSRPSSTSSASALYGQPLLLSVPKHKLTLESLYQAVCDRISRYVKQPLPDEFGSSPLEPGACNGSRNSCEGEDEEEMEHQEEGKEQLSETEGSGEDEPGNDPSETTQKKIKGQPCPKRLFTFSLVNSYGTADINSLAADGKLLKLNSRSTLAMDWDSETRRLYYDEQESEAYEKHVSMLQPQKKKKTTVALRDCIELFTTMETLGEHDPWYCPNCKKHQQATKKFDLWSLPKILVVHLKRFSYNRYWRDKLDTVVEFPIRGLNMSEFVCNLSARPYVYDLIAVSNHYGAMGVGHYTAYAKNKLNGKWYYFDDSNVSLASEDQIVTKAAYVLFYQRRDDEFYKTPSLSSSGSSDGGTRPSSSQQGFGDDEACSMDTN
Method in brief: as §1

Measured: log2 ratio of Biotin-Ahx-Ub-VS probe labelling

Chain of USP34 (Q70CQ2 whole entry, the tested form may be a part): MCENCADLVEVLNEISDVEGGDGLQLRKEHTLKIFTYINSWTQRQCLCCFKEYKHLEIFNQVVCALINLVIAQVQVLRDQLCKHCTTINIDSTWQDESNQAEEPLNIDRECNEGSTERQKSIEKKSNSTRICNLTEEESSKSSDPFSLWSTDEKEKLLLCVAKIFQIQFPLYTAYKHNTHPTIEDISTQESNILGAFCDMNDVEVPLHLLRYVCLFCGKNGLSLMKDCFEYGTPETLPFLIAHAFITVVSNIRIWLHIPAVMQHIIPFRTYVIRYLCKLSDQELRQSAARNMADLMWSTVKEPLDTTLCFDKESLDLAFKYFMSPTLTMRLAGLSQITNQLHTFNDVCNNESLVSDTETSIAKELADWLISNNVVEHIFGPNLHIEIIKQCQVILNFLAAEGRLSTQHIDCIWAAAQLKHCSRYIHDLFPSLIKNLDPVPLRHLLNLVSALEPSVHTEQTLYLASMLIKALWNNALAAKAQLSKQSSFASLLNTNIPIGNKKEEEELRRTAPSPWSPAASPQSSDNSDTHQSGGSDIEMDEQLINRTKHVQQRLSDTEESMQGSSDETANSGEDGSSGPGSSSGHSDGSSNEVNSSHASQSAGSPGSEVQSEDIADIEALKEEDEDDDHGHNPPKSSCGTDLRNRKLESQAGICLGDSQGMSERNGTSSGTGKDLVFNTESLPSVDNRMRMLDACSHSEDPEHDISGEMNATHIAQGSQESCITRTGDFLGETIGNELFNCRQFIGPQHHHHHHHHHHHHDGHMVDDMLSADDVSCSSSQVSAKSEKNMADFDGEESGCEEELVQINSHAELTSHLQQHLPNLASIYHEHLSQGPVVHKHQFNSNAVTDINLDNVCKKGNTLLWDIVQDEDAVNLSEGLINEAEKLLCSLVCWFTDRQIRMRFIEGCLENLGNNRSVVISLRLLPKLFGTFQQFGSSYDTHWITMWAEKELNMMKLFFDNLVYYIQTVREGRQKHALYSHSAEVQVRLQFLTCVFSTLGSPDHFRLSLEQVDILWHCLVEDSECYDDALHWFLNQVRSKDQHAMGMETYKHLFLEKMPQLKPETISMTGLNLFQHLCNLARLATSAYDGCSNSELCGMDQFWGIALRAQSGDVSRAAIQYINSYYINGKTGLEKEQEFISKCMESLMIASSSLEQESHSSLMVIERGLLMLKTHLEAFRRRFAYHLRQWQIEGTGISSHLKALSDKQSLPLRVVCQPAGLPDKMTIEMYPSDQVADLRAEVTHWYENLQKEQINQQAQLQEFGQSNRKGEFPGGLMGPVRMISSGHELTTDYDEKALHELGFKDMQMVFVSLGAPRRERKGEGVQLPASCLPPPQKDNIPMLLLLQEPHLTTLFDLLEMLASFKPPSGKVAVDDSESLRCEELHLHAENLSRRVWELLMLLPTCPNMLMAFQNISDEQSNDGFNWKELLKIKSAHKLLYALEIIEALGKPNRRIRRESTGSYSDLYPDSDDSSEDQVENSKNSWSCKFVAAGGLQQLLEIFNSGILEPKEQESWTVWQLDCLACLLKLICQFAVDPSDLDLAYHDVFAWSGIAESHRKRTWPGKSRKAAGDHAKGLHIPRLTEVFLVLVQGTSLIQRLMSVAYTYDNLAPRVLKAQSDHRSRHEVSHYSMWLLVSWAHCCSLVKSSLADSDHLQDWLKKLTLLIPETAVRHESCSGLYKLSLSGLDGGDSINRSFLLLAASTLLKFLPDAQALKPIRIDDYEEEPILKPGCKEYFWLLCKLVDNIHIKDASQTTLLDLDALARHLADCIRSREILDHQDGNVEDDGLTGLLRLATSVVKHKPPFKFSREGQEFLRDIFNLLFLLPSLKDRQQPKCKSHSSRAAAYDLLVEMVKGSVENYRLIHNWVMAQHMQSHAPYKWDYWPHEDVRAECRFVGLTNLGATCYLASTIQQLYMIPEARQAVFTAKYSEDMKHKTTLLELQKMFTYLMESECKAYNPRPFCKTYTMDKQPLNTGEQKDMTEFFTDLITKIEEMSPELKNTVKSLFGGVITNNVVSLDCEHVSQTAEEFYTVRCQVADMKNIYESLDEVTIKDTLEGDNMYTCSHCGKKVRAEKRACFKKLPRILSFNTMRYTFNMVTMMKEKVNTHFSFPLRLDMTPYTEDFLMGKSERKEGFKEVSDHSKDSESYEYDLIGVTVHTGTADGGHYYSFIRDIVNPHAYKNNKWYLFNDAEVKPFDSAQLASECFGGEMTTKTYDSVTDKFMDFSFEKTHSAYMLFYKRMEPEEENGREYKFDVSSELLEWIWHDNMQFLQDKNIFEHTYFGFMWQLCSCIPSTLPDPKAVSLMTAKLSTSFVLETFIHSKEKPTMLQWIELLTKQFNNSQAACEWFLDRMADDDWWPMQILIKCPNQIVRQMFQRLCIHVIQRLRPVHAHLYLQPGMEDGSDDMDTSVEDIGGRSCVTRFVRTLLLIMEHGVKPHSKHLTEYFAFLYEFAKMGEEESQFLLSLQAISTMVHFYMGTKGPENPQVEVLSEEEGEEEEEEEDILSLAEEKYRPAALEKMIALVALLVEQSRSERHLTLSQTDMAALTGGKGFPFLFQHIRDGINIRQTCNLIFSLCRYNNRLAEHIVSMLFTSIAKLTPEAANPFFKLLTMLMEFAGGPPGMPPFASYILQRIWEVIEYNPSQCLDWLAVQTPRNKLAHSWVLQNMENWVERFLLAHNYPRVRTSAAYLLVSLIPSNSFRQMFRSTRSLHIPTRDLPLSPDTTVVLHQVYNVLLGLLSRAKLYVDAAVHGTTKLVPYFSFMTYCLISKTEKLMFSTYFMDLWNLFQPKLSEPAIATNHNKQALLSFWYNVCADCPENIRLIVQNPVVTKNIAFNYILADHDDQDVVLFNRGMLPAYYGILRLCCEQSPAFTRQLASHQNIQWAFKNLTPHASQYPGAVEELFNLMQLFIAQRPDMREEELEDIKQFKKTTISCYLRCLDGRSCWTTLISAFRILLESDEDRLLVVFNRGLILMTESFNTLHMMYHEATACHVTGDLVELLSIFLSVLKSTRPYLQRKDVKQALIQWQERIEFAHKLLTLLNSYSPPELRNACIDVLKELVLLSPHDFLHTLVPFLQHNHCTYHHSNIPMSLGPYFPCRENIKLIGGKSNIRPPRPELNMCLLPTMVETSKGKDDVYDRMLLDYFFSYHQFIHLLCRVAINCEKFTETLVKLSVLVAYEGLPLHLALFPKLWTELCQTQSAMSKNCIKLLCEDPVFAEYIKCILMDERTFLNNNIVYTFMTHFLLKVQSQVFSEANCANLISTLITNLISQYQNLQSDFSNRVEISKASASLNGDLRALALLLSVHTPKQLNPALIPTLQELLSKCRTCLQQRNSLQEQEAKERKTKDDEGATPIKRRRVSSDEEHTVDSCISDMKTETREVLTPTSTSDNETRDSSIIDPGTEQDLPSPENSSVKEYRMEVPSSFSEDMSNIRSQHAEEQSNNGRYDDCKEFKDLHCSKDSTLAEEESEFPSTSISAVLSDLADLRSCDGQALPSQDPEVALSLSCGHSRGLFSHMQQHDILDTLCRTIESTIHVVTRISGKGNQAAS

Cc1nc(CN2CCN(C(=O)CCl)CC2)cs1
inactive: USP34 0.0453 | USP36 -0.0366 | USP38 -0.217 | USP39 -0.381 | USP4 -0.261
